DAX1 inh-1 – NR0B1 (DAX1) inhibition; P51843; AID 504766; inhibition, % at 6.75 µM; HEK293 Gal4-DAX1 luciferase reporter, luminescence; 0.99% of 340,000 active;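 active = inhibition above the mean over all tested compounds plus 3 SD, cut at about 4.2% in these data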;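 also: 0% = DAX1-transfected cells with DMSO and 100% = empty-vector control cells with DMSO; inhibition shows as a rise in luminescence from relieved DAX1 repression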
Target sequence (P51843 207-470 limits assumed): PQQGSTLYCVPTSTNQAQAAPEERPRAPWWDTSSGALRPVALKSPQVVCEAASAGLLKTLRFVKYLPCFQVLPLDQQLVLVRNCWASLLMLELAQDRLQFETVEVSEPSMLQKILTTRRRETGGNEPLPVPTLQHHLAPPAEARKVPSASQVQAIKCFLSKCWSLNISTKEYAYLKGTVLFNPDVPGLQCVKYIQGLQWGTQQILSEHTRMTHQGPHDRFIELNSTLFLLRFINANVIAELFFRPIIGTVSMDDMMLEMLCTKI
DAX1 inh-2 – inhibitors of DAX1 repression of SF-1 activated StAR promoter; HEK293T StAR-luciferase reporter, SF-1/DAX-1 repression relief; inhibition, % at 6.8 µM; 1.1% of 370,000 active; AID 652010;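 active = inhibition above the mean over all tested compounds plus 3 SD, cut at about 3.6% in these data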;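 also: 0% = DAX-1 cells with DMSO and 100% = cells lacking DAX-1 with DMSO; higher inhibition means more luminescence from relief of DAX-1 repression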
ssDAF12 agonist – activators of S. stercoralis DAF-12 nuclear receptor | activation, % at 6.8 µM | HEK293 ssDAF-12/GRIP1 lit1-tk-luc reporter, luminescence; % of 3 µM dafachronic acid response | AID 652126 | 1% of 370,000 active;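 active = activation above the mean over all tested compounds plus 3 SD, cut at about 0.9% in these data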;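 also: 0% = DMSO-only wells and 100% = 3 µM delta7-dafachronic acid wells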
hcDAF12 agonist – H. contortus DAF-12 activation, primary screen. activation, % at 6.8 µM. 1.4% of 370,000 active. HEK293 hcDAF-12 lit1-tk-luc reporter, luminescence; 0% DMSO, 100% Δ7-dafachronic acid;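 active = activation above the mean of all tested compounds plus 3 SD, cut at about 5.5% in these data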;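 also: 100% = response to 3 µM Δ7-dafachronic acid high control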
hgDAF-12 ag – agonists of H. glycines DAF-12 nuclear receptor. HEK293 GAL4-hgDAF12 UAS-luciferase reporter, agonist luminescence; normalized to butyrate control. activation, % at 6.8 µM. 1.8% of 370,000 active. AID 687014;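 active = activation above a cutoff set at the mean of all screened compounds plus 3 SD, cut at about 10% in these data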;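 also: 0% = DMSO wells and 100% = sodium butyrate wells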
Starred values were filed as active, the others as inactive. Most compounds without a hit are left out; they make up all but 4.1% or so of the library.

Results for C[C@H]1CN([C@@H](C)CO)C(=O)CCCn2cc(nn2)CO[C@@H]1CN(C)S(=O)(=O)c1cn(C)cn1 ?
DAX1 inh-2: 0.6; ssDAF12 agonist: -0.6; hcDAF12 agonist: -1.6; hgDAF-12 ag: 3.4

Results for CC(=O)c1sc2nc(-c3cccs3)cc(C(F)(F)F)c2c1N ?
DAX1 inh-1: 0.4; DAX1 inh-2: -0.1; ssDAF12 agonist: 0.2; hcDAF12 agonist: 6.3*; hgDAF-12 ag: 1.7

What do the screens show for `CC(C)[C@H](NC(=O)N1c2ccccc2NC(=O)[C@@H]1C(C)C)C(=O)N[C@@H](C(=O)O)c1ccccc1`?
DAX1 inh-1: 4.5*; DAX1 inh-2: 0.2; ssDAF12 agonist: -1.6; hcDAF12 agonist: -0.1; hgDAF-12 ag: 3.5

What do the screens show for `OCCN1CN(c2ccccc2)C(=S)N(c2ccccc2)C1`?
DAX1 inh-2: 2.6; ssDAF12 agonist: -1.7; hcDAF12 agonist: 0.5; hgDAF-12 ag: -1.3

Results for Cc1cccc2c1NC(=O)C2=O ?
DAX1 inh-1: 0.2; DAX1 inh-2: 0.9; ssDAF12 agonist: -0.6; hcDAF12 agonist: 0.8; hgDAF-12 ag: -0.7

How did CCOc1ccc(CNC2CCCc3ccccc32)cc1 (stereo unspecified) do in these assays?
DAX1 inh-1: 9.1*; DAX1 inh-2: -0.1; ssDAF12 agonist: -0.9; hcDAF12 agonist: -2.5; hgDAF-12 ag: -0.1

Results for O=C(CCc1ccccc1)Nc1ccccc1F ?
DAX1 inh-1: 2.2; DAX1 inh-2: 3.7*; ssDAF12 agonist: -0.3; hcDAF12 agonist: 2.0; hgDAF-12 ag: 11.7*

How did O=C1N=C(N2CCCCC2)S/C1=C\c1ccccc1F do in these assays?
DAX1 inh-1: 4.3*; DAX1 inh-2: 0.2; ssDAF12 agonist: -0.6; hcDAF12 agonist: 0.3; hgDAF-12 ag: 4.4

What do the screens show for `Cc1onc(C(=O)N2CCN(C(c3ccccc3)c3ccccc3)CC2)c1Br`?
ssDAF12 agonist: -1.3; hcDAF12 agonist: 2.5; hgDAF-12 ag: 2.0

Results for COC(=O)[C@]1(CC(C)C)NC=C(C(=O)c2ccccc2)[C@@H]1c1cccc(C(F)(F)F)c1 ?
DAX1 inh-2: 0.1; ssDAF12 agonist: -1.2; hcDAF12 agonist: 0.8; hgDAF-12 ag: 2.9

What do the screens show for `C=C(C)Cn1c(SCC(=O)N/N=C(\C)c2ccc([N+](=O)[O-])cc2)nnc1-c1ccc(Br)cc1`?
DAX1 inh-2: 0.6; ssDAF12 agonist: -1.3; hcDAF12 agonist: 0.7; hgDAF-12 ag: -0.7

How did Nc1ccc2nc(-c3ccc(-c4nc5ccc(N)cc5[nH]4)cc3)[nH]c2c1 do in these assays?
DAX1 inh-2: 0.3; ssDAF12 agonist: -1.6; hcDAF12 agonist: -0.7; hgDAF-12 ag: -2.2

How did O=C(O)c1cc(-c2cc3ccccc3o2)nn1-c1ccccc1 do in these assays?
DAX1 inh-1: 0.6; DAX1 inh-2: 0.1; ssDAF12 agonist: 2.5*; hcDAF12 agonist: 5.8*; hgDAF-12 ag: 1.9

What do the screens show for `CCOc1ccc(N(C(C)C(=O)N2CCCCCC2)S(C)(=O)=O)cc1` (stereo unspecified)?
DAX1 inh-1: 3.8; DAX1 inh-2: 0.0; ssDAF12 agonist: 1.5*; hcDAF12 agonist: -2.0; hgDAF-12 ag: -3.3

Results for O=C1CSC(c2cccnc2)N1Cc1ccc(Cl)cc1 (stereo unspecified) ?
DAX1 inh-1: 0.8; DAX1 inh-2: 0.1; ssDAF12 agonist: -1.4; hcDAF12 agonist: -0.6; hgDAF-12 ag: -1.5

How did Fc1ccc(Cn2ccc3ccc(-c4ccc5ccn(Cc6ccc(F)cc6F)c5c4)cc32)c(F)c1 do in these assays?
DAX1 inh-2: -0.3; ssDAF12 agonist: -1.0; hcDAF12 agonist: 1.2; hgDAF-12 ag: 2.0

What do the screens show for `COc1ccc(-n2cc(CNCCCn3ccnc3)c(-c3cccc(F)c3)n2)cc1`?
DAX1 inh-1: 5.4*; DAX1 inh-2: -0.2; ssDAF12 agonist: -1.9; hcDAF12 agonist: -0.6; hgDAF-12 ag: -1.5

What do the screens show for `CCOc1ccc2c(c1)C(=O)c1cc(OCC(=O)O)ccc1-2`?
DAX1 inh-1: 0.5; DAX1 inh-2: 0.3; ssDAF12 agonist: -0.8; hcDAF12 agonist: 0.0; hgDAF-12 ag: -1.9

How did C[C@H]1COc2cc(Br)ccc2S(=O)(=O)N1Cc1cn(Cc2ccc(Br)cc2)nn1 do in these assays?
DAX1 inh-2: -0.9; ssDAF12 agonist: -1.7; hcDAF12 agonist: 3.0; hgDAF-12 ag: 1.2

What do the screens show for `N/C(=N\OC(=O)CCCc1ccccc1)c1ccccn1`?
DAX1 inh-1: -0.1; DAX1 inh-2: 0.5; ssDAF12 agonist: -0.8; hcDAF12 agonist: 0.0; hgDAF-12 ag: 4.2

Results for C[C@@H]1ON(C)[C@H]2C[C@H]3c4cc(-c5ccc(F)cc5)ccc4CCN3C[C@@H]12 ?
DAX1 inh-2: -1.5; ssDAF12 agonist: 0.9*; hcDAF12 agonist: -0.7; hgDAF-12 ag: 1.9

What do the screens show for `COCC(C)N=C1NN=C(c2c[nH]c3ccccc23)CS1` (stereo unspecified)?
DAX1 inh-1: 1.3; DAX1 inh-2: 1.5; ssDAF12 agonist: 0.5; hcDAF12 agonist: 6.2*; hgDAF-12 ag: 8.8

What do the screens show for `CCc1ccc(OCC(=O)O/N=C(\N)c2ccccn2)cc1`?
DAX1 inh-2: 3.5; ssDAF12 agonist: -0.7; hcDAF12 agonist: 3.1; hgDAF-12 ag: 11.4*

How did C[C@H]1CN(S(=O)(=O)C(C)(C)C)[C@@H](CCO)/C1=C\CCO do in these assays?
DAX1 inh-2: 0.2; ssDAF12 agonist: -0.2; hcDAF12 agonist: -0.3; hgDAF-12 ag: -0.9

Results for Cc1ccc(C2c3c(n[nH]c3C)C(=O)N2Cc2ccccc2)cc1 (stereo unspecified) ?
DAX1 inh-2: -0.6; ssDAF12 agonist: -0.9; hcDAF12 agonist: -2.4; hgDAF-12 ag: -2.3

What do the screens show for `NC(CO)(CO)COCc1ccccc1`?
DAX1 inh-1: 0.5; DAX1 inh-2: -0.3; ssDAF12 agonist: 1.3*; hcDAF12 agonist: 1.8; hgDAF-12 ag: -0.2

How did O=C(NCCCN1CCOCC1)c1ccc2nc(Cc3ccccc3F)oc2c1 do in these assays?
DAX1 inh-1: -0.1; DAX1 inh-2: 4.2*; ssDAF12 agonist: -0.7; hcDAF12 agonist: -0.8; hgDAF-12 ag: 1.3

How did Cc1cccc(OCC(=O)Nc2nnc(-c3ccco3)s2)c1 do in these assays?
DAX1 inh-1: -0.7; DAX1 inh-2: 0.4; ssDAF12 agonist: -1.5; hcDAF12 agonist: 0.4; hgDAF-12 ag: -0.6

How did Cc1ccc(-c2cn(-c3ccccc3F)c(=S)[nH]2)cc1 do in these assays?
DAX1 inh-1: 4.4*; DAX1 inh-2: 1.2; ssDAF12 agonist: 0.6; hcDAF12 agonist: 3.3; hgDAF-12 ag: 11.0*

Results for COc1ccc(Oc2nc(-c3cccnc3)nc3ccccc23)cc1 ?
DAX1 inh-1: 0.1; DAX1 inh-2: -0.4; ssDAF12 agonist: -0.4; hcDAF12 agonist: -0.5; hgDAF-12 ag: 1.1

What do the screens show for `Cc1ccc(-n2nnc(-c3cc4ccccc4nc3Cl)n2)cc1`?
DAX1 inh-1: 2.7; DAX1 inh-2: -0.1; ssDAF12 agonist: 1.4*; hcDAF12 agonist: 4.6; hgDAF-12 ag: 2.5

Source: PubChem
